A short description of assay [1]: qHTS profiling for inhibitors of Plasmodium falciparum proliferation (AID 504749). Also: nearly all actives have a fitted effect of over 60% in size.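 As to activity, negative = inhibition: 0% = DMSO vehicle and full inhibition = artemisinin control.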 The settings on record: P. falciparum in erythrocytes, SYBR Green DNA, 72 h. In short, it runs like this:
(§1)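 Parasite proliferation within erythrocytes, 72 h exposure. Endpoint: SYBR Green I fluorescence after overnight lysis at room temperature. Controls: 0.29 uM artemisinin, DMSO.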

A further assay deals with 3D7. The assay is described as above. As to conditions: P. falciparum in erythrocytes, SYBR Green DNA, 72 h; series mostly up to 28.7 µM. Summed up: as §1
The test system of another assay is 7G8. The assay is described as above. The settings on record: P. falciparum in erythrocytes, SYBR Green DNA, 72 h; series mostly up to 28.7 µM. In short, it runs like this: as §1
The test system of the next assay is AA1029. The description is as above. The settings on record: P. falciparum in erythrocytes, SYBR Green DNA, 72 h; series mostly up to 28.7 µM. In short, it runs like this:
as §1

The next assay deals with AS120. The assay is described as above. As to conditions: P. falciparum in erythrocytes, SYBR Green DNA, 72 h; series mostly up to 28.7 µM. In short, it runs like this:
as §1

In the next assay the test system is ATS189. The description is as above. The settings on record: P. falciparum in erythrocytes, SYBR Green DNA, 72 h; series mostly up to 28.7 µM. In short, it runs like this:
as §1

The next assay has as its system ATS95. The assay is described as above. The settings on record: P. falciparum in erythrocytes, SYBR Green DNA, 72 h; series mostly up to 28.7 µM. In short, it runs like this: as §1
In a further assay the test system is C2A. The assay is described as above. The settings on record: P. falciparum in erythrocytes, SYBR Green DNA, 72 h; series mostly up to 28.7 µM. In short, it runs like this:
as §1

The subject of another assay is CP185. The description is as above. As to conditions: P. falciparum in erythrocytes, SYBR Green DNA, 72 h; series mostly up to 28.7 µM. Summed up: as §1
The subject of the next assay is CP191. The description is as above. The settings on record: P. falciparum in erythrocytes, SYBR Green DNA, 72 h; series mostly up to 28.7 µM. In short, it runs like this:
as §1

The mark [2] stands for this setting: at 28.7 µM (top of the series), parasite line A.
Where [3] appears, read: at 28.7 µM (top of the series), parasite line B.
Setting [4] is: at 12.8 µM (top of the series), parasite line A.
Setting [5] is: at 12.8 µM (top of the series), parasite line B.

Records with an inconclusive call do not appear. Unmarked numbers belong to inactive results. Calls of active or inactive are those of the source. Calls follow the shape of the dose curve; as a rule, active = well fitted inhibition curve with a large enough effect; inconclusive = small, poorly fitted or top-dose-only effect; inactive = flat fitted curve, though single readings scatter.
Potency is read from the fitted curve at half-maximal effect.

Regarding `CC(=O)OCC(CCn1cnc2cnc(N)nc21)COC(C)=O`, the activity, negative = inhibition is -2.23% in assay [1] (setting [2]) and 0.392% in assay [1] (setting [3]). Also, the Potency result with 3D7, in the assay on 7G8, in the assay on AA1029, in the assay on AS120, in the assay on ATS189 and in the assay with ATS95 was “inactive” throughout. Further, the Potency entry in the assay with C2A, in the assay on CP185 and with CP191 was “inactive” throughout.

On to `NC(=O)NO`, for which the activity, negative = inhibition in [1] (setting [2]) was 16%; in assay [1] (setting [3]), 12.9%. Also, the Potency result with 3D7, with 7G8, with AA1029, in the assay on AS120, with ATS189 and in the assay on ATS95 was “inactive” in each case. Further, the Potency entry with C2A, with CP185 and in the assay on CP191 was “inactive” throughout.

`O=C(c1ccc(F)cc1)C1CCN(CCn2c(=O)[nH]c3ccccc3c2=O)CC1`: the activity, negative = inhibition was 5.58% in [1] (setting [2]) and 9.97% in assay [1] (setting [3]). The Potency result with 3D7, in the assay with AA1029, with AS120, with ATS189, in the assay on ATS95 and with C2A was “inactive” each time. The Potency entry with CP185 is “inactive”. Also, the Potency in the assay on 7G8 is 5.01 µM (active).

Consider `CN(CCOc1ccc(NS(C)(=O)=O)cc1)CCc1ccc(NS(C)(=O)=O)cc1`, for which the activity, negative = inhibition in assay [1] (setting [2]) was 1.37%; in [1] (setting [3]) it was 5.56%. Moreover, the Potency result in the assay with 3D7, with 7G8, with AA1029, in the assay with AS120, in the assay with ATS189 and with ATS95 was “inactive” each time. In addition, the Potency result in the assay on C2A, with CP185 and in the assay with CP191 was “inactive” throughout.

`COc1ccc2[nH]cc(CCNC(C)=O)c2c1`: the values for the activity, negative = inhibition in [1] (setting [2]) and in assay [1] (setting [3]) were 6.49% and 12.1%, respectively. For the same compound, the Potency entry with 3D7, in the assay with 7G8, in the assay on AA1029, in the assay on AS120, in the assay on ATS189 and in the assay on ATS95 was “inactive” each time. The Potency result with C2A, with CP185 and in the assay with CP191 was “inactive” each time.

For the compound `CN1CCN2c3ccccc3Cc3ccccc3C2C1` (configuration not stated), the activity, negative = inhibition in assay [1] (setting [2]) is 6.93%; in assay [1] (setting [3]), 3.33%. Further, the Potency result in the assay with 3D7, in the assay on 7G8, in the assay with AA1029, with AS120, in the assay with ATS189 and in the assay with ATS95 was “inactive” in each case. Moreover, the Potency entry in the assay on C2A, in the assay on CP185 and in the assay on CP191 was “inactive” throughout.

For the compound `Cc1cc(C(C)(C)C)cc(C)c1CC1=NCCN1`, the values for the activity, negative = inhibition in assay [1] (setting [4]) and in assay [1] (setting [5]) were -3.52% and -6.56%, respectively. In addition, the Potency entry in the assay with 3D7, in the assay on 7G8, in the assay with AA1029, with AS120, in the assay with ATS189 and in the assay with ATS95 was “inactive” in each case. Further, the Potency result in the assay with C2A, with CP185 and in the assay with CP191 was “inactive” each time.

Regarding `CCOC(=O)Nc1ccc(NCc2ccc(F)cc2)nc1N`, the Potency is 7.94 µM (active) in assay [1] (parasite line A); 12.6 µM (active) in [1] (parasite line B); 7.94 µM (active) with 3D7; 10 µM (active) in the assay with 7G8; 11.2 µM (active) with AA1029; 12.6 µM (active) in the assay with AS120. The Potency was 10 µM (active) in the assay on ATS189 and 11.2 µM (active) in the assay with CP191.

On to `O=c1[nH]cc(F)c(=O)[nH]1`, for which, in [1] (setting [3]), the activity, negative = inhibition was -26.3%. Also, the Potency in the assay with 7G8 was 12.6 µM (active). The Potency result in the assay with ATS189 was “inactive”.

For the compound `O=C(c1ccc(OCCN2CCCCC2)cc1)c1c(-c2ccc(O)cc2)sc2cc(O)ccc12`, the Potency is 2.82 µM (active) in [1] (parasite line A); 11.2 µM (active) in assay [1] (parasite line B); 2 µM (active) with 3D7; 2.51 µM (active) in the assay on 7G8; 11.2 µM (active) in the assay on AA1029; 2.82 µM (active) in the assay on AS120. Moreover, the Potency in the assay on C2A is 10 µM (active); with CP191 it was 5.01 µM (active).

For `CC1(CN2CCC(n3c(=O)[nH]c4ccccc43)CC2)OCc2ccccc2-n2cccc21` (configuration not stated), the Potency in the assay on 7G8 was 3.16 µM (active); in the assay on AS120, 10 µM (active).

For `O=c1c(O)c(-c2ccc(O)c(O)c2)oc2cc(O)cc(O)c12`, the Potency is 12.6 µM (active) with 3D7 and 11.2 µM (active) in the assay with AS120.

On to `CNCCCC12CCC(c3ccccc31)c1ccccc12`, for which the figures for the activity, negative = inhibition in assay [1] (setting [2]) and in [1] (setting [3]) were 0.742% and -2.12%, respectively. Further, the Potency entry in the assay with 3D7, in the assay with AA1029, with AS120, with ATS189, in the assay on C2A and in the assay with CP185 was “inactive” in each case. Further, the Potency in the assay with 7G8 is 10 µM (active).

`CC(C)NCC(O)COc1ccc(CCOCC2CC2)cc1` (configuration not stated): the activity, negative = inhibition is 13.9% in assay [1] (setting [2]) and -3.18% in [1] (setting [3]). Moreover, the Potency result in the assay on 3D7, in the assay on AA1029, in the assay on AS120, with ATS95, in the assay on C2A and in the assay on CP185 was “inactive” each time. Also, in the assay on 7G8, the Potency is 11.2 µM (active).

In the case of `CCCCc1oc2ccccc2c1C(=O)c1cc(I)c(OCCN(CC)CC)c(I)c1`, the Potency in [1] (parasite line A) is 4.47 µM (active); in [1] (parasite line B), 2.82 µM (active); with 7G8 it was 3.16 µM (active); in the assay on AA1029 it was 6.31 µM (active); with AS120, 3.55 µM (active); in the assay on ATS189, 5.62 µM (active). In addition, the Potency with ATS95 was 5.01 µM (active); with C2A, 10 µM (active); in the assay on CP185 it was 8.91 µM (active); in the assay on CP191, 8.91 µM (active).

For the compound `CC#C[C@]1(O)CC[C@H]2[C@@H]3CCC4=CC(=O)CCC4=C3[C@@H](c3ccc(N(C)C)cc3)C[C@@]21C`, the Potency was 8.91 µM (active) in assay [1] (parasite line A); 8.91 µM (active) in assay [1] (parasite line B); 8.91 µM (active) in the assay with 3D7; 2.82 µM (active) in the assay with 7G8; 12.6 µM (active) in the assay with AA1029; 7.08 µM (active) with AS120. In the assay with CP191, the Potency was 11.2 µM (active).

In the case of `Cc1ccc(-c2cc(C(F)(F)F)nn2-c2ccc(S(N)(=O)=O)cc2)cc1`, the Potency result in the assay with CP185 is “inactive”.

For `NCCCCCC(=O)O`, the activity, negative = inhibition in [1] (setting [4]) is 3.43%; in assay [1] (setting [5]), 5.54%. Also, the Potency result with 3D7, in the assay on 7G8, in the assay on AA1029, in the assay with AS120, in the assay on ATS189 and in the assay with ATS95 was “inactive” in each case. Further, the Potency result in the assay with C2A, in the assay on CP185 and in the assay with CP191 was “inactive” each time.

As for `Cc1ccc(C(=O)Nc2ccc(S(=O)(=O)O)c3cc(S(=O)(=O)O)cc(S(=O)(=O)O)c23)cc1NC(=O)c1cccc(NC(=O)Nc2cccc(C(=O)Nc3cc(C(=O)Nc4ccc(S(=O)(=O)O)c5cc(S(=O)(=O)O)cc(S(=O)(=O)O)c45)ccc3C)c2)c1`, the Potency entry with 3D7, with 7G8, in the assay on ATS189, with C2A, with CP185 and in the assay on CP191 was “inactive” each time.

Take `COc1ccc(CCN(C)CCCC(C#N)(c2ccc(OC)c(OC)c2)C(C)C)cc1OC` (configuration not stated): the activity, negative = inhibition is 7.01% in [1] (setting [2]) and 8.01% in assay [1] (setting [3]). Besides, the Potency result in the assay with 3D7, with AS120, in the assay on ATS189, in the assay with ATS95, with C2A and in the assay with CP185 was “inactive” throughout. Also, the Potency entry with CP191 was “inactive”.

As for `CN(Cc1cnc2nc(N)nc(N)c2n1)c1ccc(C(=O)N[C@@H](CCC(=O)O)C(=O)O)cc1`, the Potency in assay [1] (parasite line A) was 0.112 µM (active); in [1] (parasite line B), 0.141 µM (active); with 3D7, 0.141 µM (active); in the assay with 7G8 it was 0.126 µM (active); in the assay on AS120 it was 0.141 µM (active); in the assay on C2A it was 0.251 µM (active). Moreover, the Potency result with AA1029 is “inactive”.

On to `NCCc1cnc[nH]1`, for which the results for the activity, negative = inhibition in [1] (setting [2]) and in [1] (setting [3]) were 7.72% and 10.7%, respectively. Further, the Potency entry in the assay with 7G8, in the assay with AA1029, with AS120, in the assay on ATS189, with C2A and with CP185 was “inactive” in each case. The Potency result in the assay on CP191 is “inactive”.

For the origin of these results see PubChem BioAssay (NCATS).
